PubChem BioAssay AID1479148 (National Center for Advancing Translational Sciences (NCATS), 2020)
Records with an inconclusive call do not appear. Active and inactive are the calls of the source. Calls follow the shape of the full dose curve.

Test: Confirmatory qHTS for inhibitors of SARS-S pseudo-typed particle cell entry
Settings: SARS-S pseudotyped particle cell entry, reporter luminescence; series mostly up to 57.1 µM

Compound | Potency
COc1cc(N)c(Cl)cc1C(=O)NC1CCN(CCCOc2ccc(F)cc2)CC1OC (stereo not drawn) | inactive
Nc1nc(Cl)nc2c1ncn2C1CC(O)C(CO)O1 (stereo not drawn) | 12.1 µM (active)
CC(=O)Oc1ccccc1C(=O)Nc1ncc([N+](=O)[O-])s1 | 12.1 µM (active)
COC(=O)C[C@](O)(CCCC(C)(C)O)C(=O)O[C@@H]1C(OC)=C[C@]23CCCN2CCc2cc4c(cc2[C@H]13)OCO4 | 1.52 µM (active)
O=c1ccc2ccccc2o1 | inactive
CC(C)(C)NC(=O)[C@H]1CC[C@H]2[C@@H]3CC[C@H]4NC(=O)C=C[C@]4(C)[C@H]3CC[C@]12C | inactive
Cc1oncc1C(=O)Nc1ccc(C(F)(F)F)cc1 | inactive
Cc1cc(C(C#N)c2ccc(Cl)cc2)c(Cl)cc1NC(=O)c1cc(I)cc(I)c1O (stereo not drawn) | 30.4 µM (active)
Nc1ccn([C@@H]2O[C@H](CO)[C@@H](O)C2(F)F)c(=O)n1 | 0.192 µM (active)
CN(C)[C@@H](CCOc1cccc2ccccc12)c1ccccc1 | 6.81 µM (active)
C[C@@H]1CCO[C@H]2Cn3cc(C(=O)NCc4ccc(F)cc4F)c(=O)c(O)c3C(=O)N12 | 0.0096 µM (active)
COc1cc([C@@H]2c3cc4c(cc3C(O[C@@H]3O[C@@H]5CO[C@@H](c6cccs6)OC5[C@H](O)[C@H]3O)C3COC(=O)[C@@H]32)OCO4)cc(OC)c1O (stereo partly drawn) | 1.08 µM (active)
COc1cccc2c1C(=O)c1c(O)c3c(c(O)c1C2=O)C[C@@](O)(C(=O)CO)C[C@@H]3O[C@H]1C[C@H](N)[C@H](OC2CCCCO2)[C@H](C)O1 (stereo partly drawn) | 7.64 µM (active)
